Data: paper PMC5540273 (PLoS ONE, 2017)

Key:
Conditions in all cases: concentration: 1 μM, replicates: in singlicate; n = 1
LCK = system: LCK
LIMK1 = system: LIMK1
LIMK2 = system: LIMK2
LKB1 = system: T1, LKB1
T1 construct: gene STK11

LOK = system: T2, LOK
T2 construct: gene STK10

LRRK2 = system: LRRK2
LTK = system: LTK
LYN = system: LYN
LZK = system: T3, LZK
T3 construct: gene MAP3K13

MAK = system: MAK
MAP3K15 = system: MAP3K15
MAP3K1 = system: MAP3K1
MAP3K2 = system: MAP3K2
MAP3K3 = system: MAP3K3
MAP3K4 = system: MAP3K4
MAP4K2 = system: MAP4K2
MAP4K3 = system: MAP4K3
MAP4K4 = system: MAP4K4
MAP4K5 = system: MAP4K5
MAPKAPK2 = system: MAPKAPK2
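Note: KINOMEscan kinase panel screen.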

Row | Structure (SMILES) | %Inh (LCK) [%] | %Inh (LIMK1) [%] | %Inh (LIMK2) [%] | %Inh (LKB1) [%] | %Inh (LOK) [%] | %Inh (LRRK2) [%] | %Inh (LTK) [%] | %Inh (LYN) [%] | %Inh (LZK) [%] | %Inh (MAK) [%] | %Inh (MAP3K15) [%] | %Inh (MAP3K1) [%] | %Inh (MAP3K2) [%] | %Inh (MAP3K3) [%] | %Inh (MAP3K4) [%] | %Inh (MAP4K2) [%] | %Inh (MAP4K3) [%] | %Inh (MAP4K4) [%] | %Inh (MAP4K5) [%] | %Inh (MAPKAPK2) [%]
1 | COc1cc(Nc2ncc3c(C)nc(-c4cc5ccccc5[nH]4)n3n2)cc(OC)c1OC [GW869516] | 71 | 0 | 4 | 0 | 8 | 0 | 0 | 26 | 0 | 0 | 0 | 0 | 0 | 14 | 52 | 0 | 0 | 19 | 11 | 0
2 | c1ccc(-c2cnc3nccnn23)cc1 [AH20685] | 11 | 19 | 0 | 0 | 0 | 5 | 0 | 64 | 0 | 33 | 0 | 0 | 0 | 0 | 21 | 0 | 0 | 0 | 0 | 0
3 | Cl.c1ccc(-c2ccc3c(Nc4ccc5[nH]ncc5c4)ccnc3c2)nc1 [GW440137] | 42 | 9 | 23 | 0 | 2 | 0 | 18 | 31 | 1 | 21 | 4 | 22 | 0 | 0 | 4 | 0 | 0 | 0 | 0 | 1
4 | CCc1ccc(-c2ccc3c(c2)-c2c(cnn2C)S(=O)(=O)N3C)cc1 | 0 | 0 | 0 | 29 | 16 | 1 | 3 | 0 | 14 | 14 | 0 | 34 | 0 | 0 | 23 | 0 | 3 | 0 | 1 | 13
5 | CC(C)c1nc(-c2cccc(NS(=O)(=O)c3c(F)cccc3F)c2F)c(-c2ccnc(Nc3ccc(N4CCOCC4)nc3)n2)s1 [GSK2008607] | 99.8 | 99.9 | 100 | 9 | 99.8 | 0 | 0 | 98.5 | 95.8 | 100 | 0 | 15 | 97.7 | 80 | 91.7 | 0 | 88 | 40 | 88 | 0
6 | CC(C)(C)c1ccc2nccc(Nc3cccc(O)c3)c2c1 [GW856795] | 85 | 0 | 1 | 29 | 0 | 36 | 18 | 22 | 0 | 40 | 0 | 0 | 0 | 0 | 0 | 100 | 0 | 23 | 29 | 11
7 | Nc1ncnc2c1nc(-c1ccccc1)n2-c1ccccc1 [SKF-97293] | 6 | 0 | 2 | 60 | 21 | 58 | 9 | 8 | 4 | 27 | 22 | 34 | 28 | 14 | 35 | 18 | 3 | 0 | 2 | 0
8 | Nc1ncc(-c2cccnc2)c2scc(-c3ccc4c(c3)CCN4C(=O)Cc3ccccc3)c12 [GSK683281] | 70 | 22 | 36 | 10 | 75 | 0 | 50 | 45 | 0 | 28 | 100 | 41 | 56 | 18 | 69 | 23 | 95.2 | 8 | 98.8 | 24
9 | Cc1ccc(C(=O)Nc2ccc(Nc3ccnc4cc(-c5nccs5)ccc34)cc2O)cc1.Cl [GW494702] | 86 | 26 | 0 | 0 | 68 | 0 | 1 | 65 | 21 | 46 | 16 | 14 | 0 | 0 | 19 | 0 | 0 | 5 | 71 | 17
10 | O=C(Nc1cccc(Oc2ccc3nc(NC(=O)C4CC4)cn3n2)c1)c1ccccc1C(F)(F)F | 72 | 6 | 7 | 0 | 95.1 | 0 | 39 | 57 | 0 | 0 | 0 | 0 | 0 | 8 | 26 | 0 | 64 | 8 | 29 | 0
11 | Cc1ccc(C(=O)N2CC[C@@H](O)C2)cc1-n1c(C)cc(OCc2ccc(F)cc2F)c(Br)c1=O | 99.4 | 0 | 0 | 36 | 0 | 0 | 0 | 74 | 0 | 0 | 0 | 0 | 0 | 0 | 0 | 0 | 0 | 6 | 8 | 0
12 | O=C(Nc1cccc(-c2nn3ccccc3c2-c2ccnc(Nc3cccc(F)c3)n2)c1)c1c(F)ccc(F)c1Cl [GSK357952] | 99.1 | 43 | 0 | 0 | 97.6 | 32 | 10 | 83 | 0 | 22 | 66 | 0 | 20 | 7 | 24 | 0 | 1 | 28 | 51 | 14
13 | Cl.Cl.NCC(NC(=O)c1cc(-c2ccccc2)c(-c2ccnc3[nH]ccc23)s1)c1ccccc1 (centres unmarked) [GSK1321561] | 87 | 0 | 0 | 0 | 0 | 0 | 21 | 66 | 0 | 23 | 0 | 22 | 27 | 0 | 0 | 64 | 0 | 98 | 24 | 0
14 | c1ccc(-c2n[nH]cc2Nc2ccnc3ccccc23)nc1 [GW694077] | 0 | 0 | 13 | 94 | 0 | 78 | 0 | 0 | 0 | 0 | 6 | 0 | 38 | 0 | 9 | 65 | 0 | 20 | 0 | 0
15 | Cn1cc(-c2ccc3c(c2)CCN3C(=O)Cc2cccc(F)c2)c2c(N)ncnc21 [GSK2603358] | 46 | 0 | 0 | 0 | 91.9 | 0 | 33 | 0 | 37 | 27 | 0 | 15 | 84 | 50 | 66 | 18 | 64 | 0 | 57 | 31
16 | COc1cc2c(cc1OCCN1CCNCC1)ncc1c3ccc(C#N)cc3[nH]c21 | 45 | 0 | 0 | 15 | 42 | 99.3 | 0 | 0 | 100 | 2 | 90.1 | 33 | 4 | 14 | 7 | 51 | 8 | 32 | 5 | 0
